Source: the supplement of paper PMC6555819

system: VDR:RXRa (NR concentration 270 nM, RXRa partner concentration 90 nM); assay: PBM binding z-score (relative to random genomic background probes); higher = stronger binding; sequences stand for … in GC…GCGATTGACAGCGTAGAATGAAGG
Method: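 Protein-binding microarray (Agilent 4x180K custom design, double-stranded 60-nt probes: 5' GC cap, 34-nt variable region, 24-nt constant primer region; full probe sequence given). Purified or IVT nuclear receptor:RXRα heterodimers (3:1 NR:RXRα, mostly 270:90 nM) or homodimers were incubated for 1 h in PBS with 2% milk and no ligand, then detected with Alexa488 antibodies. Fluorescence from o1-orientation probes (~5 replicates averaged) was converted to z-scores against 500 random hg19 background probes. Variable regions are seed direct-repeat (DR0–DR5) sites, all their single-nucleotide variants and half-site ablations.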

Sequence | PBM binding z-score
CGTCCAAGGTCAAGGGTCAGTGAAGAGATGACGG | 5.63
TAGCCTAGGTCAGATGGGGCCAGTATACGCTATA | 2.69
TAGCCTAGGTCGTGCGGGCCAGTATAGTGTCGGC | 0.148
CCAGACAGGTGAGAAGGTGACTCAGCCTCGATTA | -0.0388
TCCGACAGGTGAAGGTAACTCAGGTACGCAGTCG | 0.225
AGAATGAGGTTAAGATCCGGGAAACAGAATACAT | 1.05
ATCTCTAGGTAAAGATAGTTCAGTGAGTGCAAAT | 5.05
ACTATTAGTTGACTTAGGCCAACCGATACGACGC | 0.432
GGAACGAGGGCATTCGAGTTGATAGCGTGGCGAT | 3.59
GCTGCTAGGTCAACAGATGGTCAGCTAAAGCTCG | 1.11
TCTTGTAGATCAACAGGAGGTAAAGAAAGATCGA | 0.194
CCTATTAGTTGACCATAAGGGCCACCGAAGCTCG | 0.0922
TCTTGTAGATCAGCAGATTAAGAAAGCTGGCCAA | 0.172
CCTAGCAGGCCAGGGTCACTTAAGCATTTCGCTT | 2.3
AATACAGGGTCATCGTAGGGCAGAGTACGCACAG | 5.71
CTCGAGAGGTCGTGCTCAGGTGAGTATACCAAAC | 3.37
CGAACTATGTCAGAACAGGACAGTGAAGGATGAT | -0.317
TCATATAGGTAATACAGGTAAAAGTCGGCATCTA | 1.24
GCCAGTTGGTCAGTAAAAGGTCACACACCGGTCG | 3.94
TCAGACAGGTGAAGGTAACGCAGGTACGCAGTCG | 0.637

Sequence | PBM binding z-score
AAAATGAGGTTATTAAGATCAGGGAATTGCGGTC | 2.47
CCAGCCAGGTGAAAGGTAACTCAGTCTGGTACGC | 0.288
TGAATGAGGTTAAAGATCAGGGCACGTGGCGTCG | 2.19
GATACAGGGTCAAGGCCAGCGTACGCGTATTGAT | 3.89
CCTACTGGGCCATCAGGTCATTGACATCAACGTT | 1.64
ATGTCTAGGTAAAGATAGTTCAGTGAATGCAAAT | 0.565
AGTCGAAGTTCAGGACGAGGTAACGTAAAGCACG | 1.15
CCGAGGAGGTTATGGGGCATTCAGGCAACGGTGA | 0.925
CCTATTAGTTTACCATAAGGGCAACCGAAGCTCG | 0.484
CCTTACCGGTCACTCCAGGTTATAGCATCGGAGT | 1.46
GCTATTAGTTGACAGGGCAACCGAATGATTCTCG | -0.414
CCTAGCAGGCCAATTTGGGTCACTCAAGGCTTGA | 0.482
ACTATTAGTTGAGACGTGGGCAACCGATAGGTTG | -0.5
AGAACGAGGGCAATGAGTGGATAGCACGGGTGGC | 1.49
TGTCAAAATTCAAAGGTAACGTAAGTATCCACAC | 0.436
CGTCAAAGTTCAATGTAACGTAACAGAAAGCAGC | 3.74
GTACCAAGATGAATAGGTCGTTGATGAGTAGGCG | -0.0191
TAGCCTAGATCATTGGGCCAGTATAGTACGCATC | -0.685
CCGACTGGGGCATAAAGTTACCATAAGCCAGCCC | -0.432
TGATATAGGTAAAGGTGAAAGTCGAACGATATGA | 0.866
